Screening data from PubChem.
Hits are enriched below; roughly 27% of the tested compounds scored in any of these assays.
CYP2C19 activ – activators of human cytochrome P450 2C19; P33261; recombinant CYP2C19, luciferin-H EGE luminescence; hits give high values; 0 = fully inhibited enzyme, 1 = untreated enzyme; activation factor at 5 µM; 96,000 tested, under 10 active; AID 1025;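 active = activation factor of at least 2 at 5 µM in the primary screen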;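 also: 0 = wells with 2.5 mM tranylcypromine and 1 = vehicle-only wells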
CYP2C9 inhib – inhibitors of human CYP2C9; CYP2C9 Supersomes, luciferin-H conversion, luminescence; inhibition, % at 5 µM; actives 20% (n = 96,000);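 active = blocking of liver enzyme CYP2C9 beyond about 50% at 5 µM, limit read from the data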
Target sequence (P11712 whole entry, looked up): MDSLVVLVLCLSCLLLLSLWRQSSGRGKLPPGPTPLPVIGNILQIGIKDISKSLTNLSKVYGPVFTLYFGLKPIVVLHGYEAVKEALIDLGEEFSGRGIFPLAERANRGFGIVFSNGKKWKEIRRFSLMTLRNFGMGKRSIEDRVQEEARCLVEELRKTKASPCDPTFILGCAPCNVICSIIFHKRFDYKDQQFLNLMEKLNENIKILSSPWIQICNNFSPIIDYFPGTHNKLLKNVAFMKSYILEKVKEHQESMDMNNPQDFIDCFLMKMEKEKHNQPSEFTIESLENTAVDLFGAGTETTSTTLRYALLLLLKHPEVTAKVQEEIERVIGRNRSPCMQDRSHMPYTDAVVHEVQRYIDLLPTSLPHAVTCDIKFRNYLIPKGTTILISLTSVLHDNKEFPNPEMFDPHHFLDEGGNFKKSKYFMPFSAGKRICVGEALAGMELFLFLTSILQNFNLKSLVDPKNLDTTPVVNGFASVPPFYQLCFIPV
Cav3 T inh – blocks human Cav3.2 T-type calcium channel. O95180. Cav3.2-expressing cells, Fluo-4 calcium fluorescence FDSS; hits give low values. B-score at 10 µM. actives 4% (n = 100,000). AID 449739;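 active = single-dose well whose peak fluorescence ratio is a statistical outlier from its plate by either plate-standardised score or position-corrected B-score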
CYP2C9 act – CYP2C9 (human) activation; recombinant CYP2C9, luciferin-H conversion, luminescence; hits give high values; factor 1 = untreated enzyme, 0 = blocked; activation factor at 5 µM; P11712; actives 1.4% (n = 96,000);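 active = activation factor of 2 or more for CYP2C9 at a 5 µM dose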;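 also: 0 = sulfaphenazole-blocked wells and 1 = vehicle-only wells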
CYP2C19 inhib – human CYP2C19 inhibition. P33261. CYP2C19 Supersomes, luciferin-H EGE luminescence, 30 min. inhibition, % at 5 µM. actives 21% (n = 96,000). AID 778;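 active = CYP2C19 inhibition above a set limit at 5 µM in the primary screen, cut at about 50% in these data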;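 also: plate controls were negative control wells for no effect and 2.5 mM tranylcypromine positive control for full effect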
Numbers without * were called inactive; · = no result given.

SMILES | CYP2C19 activ | CYP2C9 inhib | Cav3 T inh | CYP2C9 act | CYP2C19 inhib
CCCCCCCN1N=C(C)C(C(=O)c2ccccc2)C1=O (stereo not drawn) | 0.9 | 94.1* | · | 0.1 | 7.8
COc1ccc(C2CC(=O)N3C(=C2C#N)SCC3(O)c2ccccc2)cc1 (stereo not drawn) | 0.2 | 99.5* | -6.04* | 0 | 83.9*
CC(C)C1C(C#N)=C(N)Oc2n[nH]c(-c3cccs3)c21 (stereo not drawn) | 0.5 | 30.8 | 0.699 | 0.7 | 48.8
Cc1ccc(N(CC(=O)NCc2ccco2)S(=O)(=O)c2ccccc2)cc1 | 0.1 | 91.6* | 1.22 | 0.1 | 93.9*
CCOc1ccc(C(=O)C2CCN(CC(=O)Nc3ccccc3N3CCOCC3)CC2)cc1 | 0 | 96.3* | -1.34 | 0 | 99.1*
N#CCCN1CCN(S(=O)(=O)c2ccc(S(=O)(=O)NCC3CCCO3)cc2)CC1 (stereo not drawn) | 1.2 | 5.5 | 1.38 | 0.9 | -23.1
Cc1cc(C)nc(NC(=O)NS(=O)(=O)N2CCCCCC2)n1 | 1.1 | -11.6 | -0.66 | 1.1 | -7.2
Clc1ccc(CSc2nnc(-c3ccccn3)n2Cc2ccco2)c(Cl)c1 | 1 | -11.8 | -1.39 | 1.1 | -4.4
CC(=O)N1CCN(c2ccccc2NC(=O)COc2ccc(Cl)cc2Cl)CC1 | 0.2 | 45.8 | -4.73* | 0.5 | 78.3*
COc1ccc(CCn2c(C)cc(C(=O)CSc3nnnn3-c3ccccc3)c2C)cc1 | 0.8 | -140.4 | -0.276 | 2.4* | 15.7
Cc1ccc(NS(=O)(=O)c2ccc(OCC(=O)Nc3cccc([N+](=O)[O-])c3)c(C)c2)cc1 | 0.5 | 88.9* | -0.687 | 0.1 | 52.3*
O=C1CC(SCCO)C(=O)N1c1ccc(Oc2ccccc2)cc1 (stereo not drawn) | 0.8 | 3.6 | -1.87 | 1 | 24.2
Cn1c(=O)oc2cc(S(=O)(=O)N3CCC(C(=O)N4CC=C(c5ccccc5)CC4)CC3)ccc21 | 0.3 | -5.1 | 0.0768 | 1.1 | 72.9*
CCOC(=O)c1ccc(NC(=O)COC)cc1 | 0.8 | 15.5 | -0.222 | 0.8 | 22.6
CC(=O)C1=C(C)NC(SCC(=O)c2ccc(C)cc2)=C(C#N)C1c1ccco1 (stereo not drawn) | 0 | 96.0* | -5.04* | 0 | 99.0*
Cc1ccccc1C(=O)/C=C1\NC(=O)CS1 | 0.9 | 15.2 | 0.475 | 0.8 | 6.8
CCN(CC)CCCNC(=O)C1CCN(C(=O)c2cc3sccc3n2Cc2ccc(F)cc2)CC1 | 0.9 | 13.6 | -0.256 | 0.9 | 9.6
COc1ccc(OCC(=O)c2c(O)c3ccccc3oc2=O)cc1 | 1.1 | 78.1* | -2.42 | 0.2 | -11.1
COc1ccc(S(=O)(=O)N2CCC(C(=O)Nc3cccc(Cl)c3)CC2)cc1OC | 0.5 | -9.0 | -3.4 | 1.1 | 52.9*
COc1ccc(OC)c2c1CCC2=O | · | · | 0.487 | · | ·
COc1cccc(N(CC(=O)NCCSc2ccc(Cl)cc2)S(C)(=O)=O)c1 | 0.9 | 16.3 | -5.54* | 0.8 | 13.5
Cc1ccnc(NS(=O)(=O)c2ccc(N)cc2)n1 | 0.8 | 21.1 | -1.27 | 0.8 | 18.4
Cc1ccc(C(=O)OCC(=O)NCc2ccco2)cc1 | 0.9 | 37.7 | · | 0.6 | 6.1
Cc1ccccc1C(=O)c1cccn1CC(=O)NCC1CCCO1 (stereo not drawn) | 0.9 | 4.2 | 1.77 | 1 | 9.7
CC(C)Cn1c(C(C)C)nc([N+](=O)[O-])c1Sc1ccc(Cl)cn1 | · | · | -5.81* | · | ·
O=C(Nc1ccccc1)C1=C[C@@H](C2CC2)C[C@@H](OCCCCO)O1 | · | · | 0.529 | · | ·
COc1ccc(C2Nc3ccccc3C(=O)N2c2ccc(C)cc2)cc1Cn1nc(C)c([N+](=O)[O-])c1C (stereo not drawn) | 0.5 | 91.7* | -0.0522 | 0.1 | 53.3*
CC(C)C(OC(=O)c1ccco1)C(=O)NC1CCCCC1 (stereo not drawn) | 0.2 | 38.8 | · | 0.6 | 79.5*
N#CCSc1nc(Nc2ccc3c(c2)OCO3)c2ccccc2n1 | 0.8 | 79.9* | 0.974 | 0.2 | 18.7
COC(=O)c1ccccc1NC(=O)CN1C(=O)c2ccccc2S1(=O)=O | 0.9 | 3.2 | -1.82 | 1 | 12.7
